# According to PubChem BioAssay (NCATS):
# Values joined by “and” are separate entries in the source; they are usually repeats but may differ in a detail not shown here. Equal values may be shown once. Unmarked numbers belong to inactive results. Records with an inconclusive call do not appear. Entries that show only a call come without a potency. Active and inactive are the calls of the source. Unless noted, calls follow the shape of the dose curve; as a rule, active = well fitted curve in the direction sought with a large enough effect; inconclusive = small, poorly fitted or top-dose-only effect, or another doubt; inactive = no such curve, though single readings can be large; an effect the other way counts as inactive or inconclusive.
# Key:
# PA-1 = experiment: Primary qHTS to identify gynecologic anti-cancer compounds using libraries of approved drugs and bioactive compounds (AID 1345084); details: Gynecologic cancer cell panel viability, ATPlite luminescence, 48 h; series mostly up to 57.5 µM; also: nearly all actives have a fitted effect of over 55% in size; also: potency is read from the fitted curve at half-maximal effect
# Procedure, shortened: (§1)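 48 h compound exposure at 37 C, 5% CO2; five-point qHTS. ATPlite luminescence readout of cell ATP.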
# SKOV3 = experiment: as above; details: Gynecologic cancer cell panel viability, ATPlite luminescence, 48 h; series mostly up to 57.5 µM
# Procedure, shortened: as §1
# Tov-21-G = experiment: as above; details: Gynecologic cancer cell panel viability, ATPlite luminescence, 48 h; series mostly up to 57.5 µM
# Procedure, shortened: as §1
# Tov112D = experiment: as above; details: Gynecologic cancer cell panel viability, ATPlite luminescence, 48 h; series mostly up to 57.5 µM
# Procedure, shortened: as §1
# [1] = Drug repurposing screens with cells derived from glioblastoma tumor samples (AID 1345199); details: GBM patient neurospheres viability, ATP luminescence, 48 h; also: nearly all actives have a fitted effect of over 40% in size; also: potency is read from the fitted curve at half-maximal effect
# Procedure, shortened: (§2)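 Four patient lines of CD133+ GBM neurospheres were screened at several concentrations; hits were retested in those lines plus three slower-growing GBM lines, using 48-hour treatment and ATP-based viability.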
# astro = experiment: as above; details: viability, ATP luminescence, 48 h; series mostly up to 45.9 µM
# Procedure, shortened: as §2
# [2] = target: Nuclear receptor subfamily 1 group I member 2 (Rattus norvegicus) (UniProt Q9R1A7); experiment: qHTS assay for small molecule activators of the rat pregnane X receptor (rPXR) signaling pathway (AID 651751; call rule not given here); details: rPXR reporter cells, luciferase (One-Glo), 24 h
# [3] = qHTS assay for small molecule activators of the human pregnane X receptor (PXR) signaling pathway (AID 720659; call rule not given here); details: DPX-2 HepG2 CYP3A4-luciferase, 24 h; series mostly up to 92.3 µM
# [4] = qHTS assay to identify inhibitors of the type 1 interferon - major histocompatibility complex class I in skeletal muscle: Counter screen cell viability and HiBit confirmation (AID 1347412); details: iHSKM muscle cells + IFN-b, HiBiT or CellTiter-Glo, 24 h; also: potency is read from the fitted curve at half-maximal effect; nearly all actives have a fitted effect of over 60% in size
# Procedure, shortened: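 CRISPR HLA-B*08:01-HiBit immortalized human myoblasts (C25cl48) stimulated with 4 ng/ml IFN-beta and compounds (12-point 1:3, top 46 uM final) for 24 h at 37 C. Duplicate plates read by HiBit lytic luminescence or CellTiter Glo ATP.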
# [5] = at 45.9 µM (top of the series), tumour line B
# [6] = at 45.9 µM (top of the series), tumour line D
# Nuclear receptor subfamily 1 group I member 2 (Rattus norvegicus), sequence (Q9R1A7 whole entry, looked up): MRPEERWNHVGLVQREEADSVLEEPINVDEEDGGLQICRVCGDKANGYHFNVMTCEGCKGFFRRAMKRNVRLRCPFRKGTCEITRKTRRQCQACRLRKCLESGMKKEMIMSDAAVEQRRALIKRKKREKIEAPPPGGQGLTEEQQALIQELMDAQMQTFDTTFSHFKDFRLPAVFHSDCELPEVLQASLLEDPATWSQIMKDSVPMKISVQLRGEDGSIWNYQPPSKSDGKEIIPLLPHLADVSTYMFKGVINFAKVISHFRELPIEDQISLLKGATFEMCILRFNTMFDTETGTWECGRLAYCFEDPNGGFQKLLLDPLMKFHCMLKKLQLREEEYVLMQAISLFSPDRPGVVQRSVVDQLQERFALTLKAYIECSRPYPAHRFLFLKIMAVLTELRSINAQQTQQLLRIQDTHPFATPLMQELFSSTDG
compound,measurement,setting,value
Cc1ccc(N=CN(C)C=Nc2ccc(C)cc2C)c(C)c1,Potency,PA-1,inactive
same,Potency,SKOV3,inactive
same,Potency,Tov-21-G,inactive
same,Potency,Tov112D,inactive
same,"activity, negative = cell killing",[1]; [5],-15.5%
same,"activity, negative = cell killing",[1]; [6],-9.79%
same,Potency,astro,inactive
same,max response,[2],4.54%
same,outcome,[3],inactive
COc1ccc(C(=O)N2CCCC2=O)cc1,Potency,PA-1,inactive
same,Potency,SKOV3,inactive
same,Potency,Tov-21-G,inactive
same,Potency,Tov112D,inactive
same,"activity, negative = cell killing",[1]; [5],-4.07%
same,"activity, negative = cell killing",[1]; [6],-13.6%
same,Potency,astro,inactive
Nc1ccc(N)cc1,Potency,PA-1,inactive
same,Potency,SKOV3,inactive
same,Potency,Tov-21-G,inactive
same,Potency,Tov112D,inactive
same,"activity, negative = cell killing",[1]; [5],-10.5%
same,"activity, negative = cell killing",[1]; [6],-20.4%
same,Potency,astro,inactive
CCCC(C)C1(CC)C(=O)N=C(S)NC1=O (configuration not stated),Potency,PA-1,inactive
same,Potency,Tov-21-G,inactive
same,Potency,Tov112D,inactive
same,"activity, negative = cell killing",[1]; [5],-11.2%
same,"activity, negative = cell killing",[1]; [6],-14.3%
same,"activity, negative = cell killing","[1]; at 46 µM (top of the series), tumour line A",-28.3%
Cc1ccc([N+](=O)[O-])[c]2c1[O][Hg]2,Potency,PA-1,2820 nM (active)
same,Potency,SKOV3,3980 nM (active)
same,Potency,Tov-21-G,2000 nM (active)
same,Potency,Tov112D,5620 nM (active)
same,Potency,[4]; HiBiT,6.25 µM (active)
same,Potency,[4]; Viability,14 µM (active)
COCC(=O)N(c1c(C)cccc1C)C(C)C(=O)OC (configuration not stated),Potency,PA-1,inactive
same,Potency,SKOV3,inactive
same,Potency,Tov-21-G,inactive
same,Potency,Tov112D,inactive
same,"activity, negative = cell killing",[1]; [5],-6.18%
same,"activity, negative = cell killing",[1]; [6],-6.37%
same,Potency,astro,inactive
same,max response,[2],3.13%
O=C(CCl)c1ccc(Cl)cc1Cl,Potency,PA-1,inactive
same,Potency,SKOV3,inactive
same,Potency,Tov-21-G,inactive
same,Potency,Tov112D,inactive
same,"activity, negative = cell killing",[1]; [6],-23.6%
same,Potency,astro,12600 nM (active)
same,max response,[2],-0.907%
same,outcome,[3],inactive
CC(Cc1ccc2c(c1)OCO2)NO (configuration not stated),Potency,PA-1,inactive
same,Potency,SKOV3,inactive
same,Potency,Tov-21-G,inactive
same,Potency,Tov112D,inactive
same,"activity, negative = cell killing","[1]; at 108 µM (top of the series), tumour line B",-8.99%
same,"activity, negative = cell killing","[1]; at 108 µM (top of the series), tumour line D",-8.83%
same,Potency,astro,inactive
OC(c1ccccc1)(c1ccccc1)C1CCNCC1,Potency,PA-1,inactive
same,Potency,SKOV3,inactive
same,Potency,Tov-21-G,inactive
same,Potency,Tov112D,inactive
same,"activity, negative = cell killing","[1]; at 21.2 µM (top of the series), tumour line B",-16.1%
same,"activity, negative = cell killing","[1]; at 21.2 µM (top of the series), tumour line D",-0.163%
same,Potency,astro,inactive
CC(C)(O)C(Cl)(Cl)Cl,Potency,PA-1,inactive
same,Potency,SKOV3,inactive
same,Potency,Tov-21-G,inactive
same,Potency,Tov112D,inactive
same,"activity, negative = cell killing",[1]; [5],4%
same,"activity, negative = cell killing",[1]; [6],6.2%
same,Potency,astro,inactive
C[C@@H]1C[C@@H]([C@H](O)CC2CC(=O)NC(=O)C2)C(=O)[C@@H](C)C1,Potency,PA-1,708 nM (active)
same,Potency,SKOV3,2820 nM (active)
same,Potency,Tov-21-G,501 nM (active)
same,Potency,Tov112D,562 nM (active)
same,Potency,[4]; HiBiT,701 nM (active) and 222 nM (active)
